Structures can show the parent of a compound that is named as a salt. ± gives the standard deviation of the averaged measurements. Whole data set: some 2,000 compounds, median “relative cell viability vs DMSO, compound + 0.2 uM CuET” near 1, cut for the lowest 2% near 0.25. The entries come from a sample that favours the lowest values as a whole.
What follows are molecules tested on TE10 (assay: relative cell viability vs DMSO, compound + 0.2 uM CuET (fraction); TE10 is an esophageal squamous carcinoma line; higher = less cytotoxic). Settings: 2 µM; co-treatment: CuET (bis(diethyldithiocarbamate)copper) 0.2 uM; 48 h.
Procedure: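 TE10 ESCC cells (1,000/well, 384-well plates) were treated with Selleck bioactive library compounds at 2 uM combined with 0.2 uM CuET (copper diethyldithiocarbamate) for 48 h. Viability was read by CellTiter-Glo and expressed relative to DMSO wells. Two technical replicates (A, B).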
In the case of `COc1cc2c(cc1NS(=O)(=O)c1ccc(Br)cc1C)n(C)c(=O)n2C`, the relative cell viability is reported as 1.17 ± 0.15. In the case of `CCCC(=O)Nc1cccc(NC(=O)c2ccccc2Br)c1`, the relative cell viability is reported as 1.01 ± 0.16. For `O=C(O)CCNc1cc(N2CCc3ccccc3CC2)nc(-c2ccccn2)n1`, the relative cell viability was 0.765 ± 0.0059. Molecule `CNc1nc(Nc2cnn(C3CCN(C4COC4)CC3F)c2Cl)ncc1C(F)(F)F` (stereo unspecified) has a relative cell viability of 1.195 ± 0.0015. For `Nc1cccc(-c2cc3c(Oc4cccc(O)c4)ncnc3[nH]2)c1`, the relative cell viability was 0.976 ± 0.062. In the case of `CC(C)Oc1ccc(-c2cnc3c(-c4ccnc5ccccc45)cnn3c2)cc1`, the relative cell viability is reported as 1.15 ± 0.088. For `c1cc(-c2cnn3cc(-c4ccc(N5CCNCC5)cc4)cnc23)c2cccnc2c1`, the relative cell viability was 0.182 ± 0.0055. In the case of `COc1ccc(-c2cnc3c(-c4cccc5ncccc45)cnn3c2)cc1`, the relative cell viability is reported as 1.17 ± 0.13. `Cc1c(C(=O)Nc2ccc(N3C[C@@H](C)O[C@@H](C)C3)nc2)cccc1-c1ccc(OC(F)(F)F)cc1` [LDE225 (NVP-LDE225,Erismodegib)] was tested, and the relative cell viability was 0.714 ± 0.081. In the case of `COc1nc(N)nc2c1ncn2[C@@H]1O[C@H](CO)[C@@H](O)[C@@H]1O` [Nelarabine], the relative cell viability is reported as 1.21 ± 0.043. With `COc1ccc(C[C@H](N)C(=O)N[C@H]2[C@@H](O)[C@H](n3cnc4c(N(C)C)ncnc43)O[C@@H]2CO)cc1` [Puromycin 2HCl] the relative cell viability was 0.249 ± 0.0061. `CNc1ncnc2c1ncn2[C@@H]1O[C@H](CO)[C@@H](O)[C@H]1O` [N6-methyladenosine (m6A)] showed a relative cell viability of 1.06 ± 0.23. Molecule `Nc1nonc1C(=Nc1ccc(F)c(Cl)c1)NO` has a relative cell viability of 1.15 ± 0.14. Molecule `O=C(Nc1cc2cc[nH]c2cn1)c1ccccc1` has a relative cell viability of 0.3986 ± 0.0004. For `Cc1c(CN2CCN(C(=O)[C@H](C)O)CC2)sc2c(N3CCOCC3)nc(-c3cnc(N)nc3)nc12`, the relative cell viability was 0.495 ± 0.091. Molecule `CS(=O)(=O)N1CCN(Cc2cc3nc(-c4cccc5[nH]ncc45)nc(N4CCOCC4)c3s2)CC1` has a relative cell viability of 0.68 ± 0.0074. With `COc1ccc(-c2nc(N3CCOCC3)c3sc(CN(C)c4ncc(C(=O)NO)cn4)cc3n2)cn1` the relative cell viability was 0.1569 ± 0.00068. Molecule `NCCCC[C@@H]1NC(=O)[C@@H](Cc2ccc(O)cc2)NC(=O)[C@H](CC(=O)O)NC(=O)CNC(=O)[C@H](CCCN=C(N)N)NC1=O` [Cyclo(RGDyK)] has a relative cell viability of 1.19 ± 0.27. With `O=C(O)c1ccc(N2C(=O)C(=Cc3ccc(-c4ccc([N+](=O)[O-])cc4)o3)C=C2c2ccccc2)cc1` the relative cell viability was 1.1 ± 0.22. Work on `Cc1cc(Cl)ccc1OCCCC(=O)NO` [Droxinostat] yielded a relative cell viability of 0.997 ± 0.063. Work on `Cc1cc(C)cc(C(=O)NOCCCCCC(=O)NO)c1` yielded a relative cell viability of 0.23 ± 0.02. Molecule `O=C(CCCCCCC(=O)Nc1ccccc1)NO` [Vorinostat (SAHA, MK0683)] has a relative cell viability of 0.473 ± 0.055. For `C[C@H](O)[C@H](O)[C@@H](O)[C@@H](O)C=O` [L-(+)-Rhamnose Monohydrate], the relative cell viability was 1.15 ± 0.046. `CC(NC(=O)Cc1cc(F)cc(F)c1)C(=O)NC(C(=O)OC(C)(C)C)c1ccccc1` (stereo unspecified) showed a relative cell viability of 1.23 ± 0.04. `CN(CCOc1ccc(CC2SC(=O)NC2=O)cc1)c1ccccn1` (stereo unspecified) [Rosiglitazone] showed a relative cell viability of 1.04 ± 0.052. Work on `CN(CCOc1ccc(CC2SC(=O)NC2=O)cc1)c1ccccn1` (stereo unspecified) [Rosiglitazone HCl] yielded a relative cell viability of 1.06 ± 0.062. For `CN(CCOc1ccc(CC2SC(=O)NC2=O)cc1)c1ccccn1` (stereo unspecified) [Rosiglitazone maleate], the relative cell viability was 1.12 ± 0.081. With `COC(=O)C1=C(C#N)NC(C)=C(C(=O)OC(C)C)C1c1cccc([N+](=O)[O-])c1` (stereo unspecified) [Nilvadipine] the relative cell viability was 1.11 ± 0.1. In the case of `O=C(Nc1cccc2cccnc12)c1ccc(N2C(=O)C3C4C=CC(C4)C3C2=O)cc1` (stereo not drawn) [IWR-1-endo], the relative cell viability is reported as 0.994 ± 0.1. With `Cc1ccc(S(=O)(=O)c2ccc([N+](=O)[O-])o2)cc1` the relative cell viability was 0.175 ± 0.0036. Molecule `NC(=O)N/N=C/c1ccc([N+](=O)[O-])o1` [Nitrofural] has a relative cell viability of 1.3 ± 0.033. For `Nc1ccc(S(=O)(=O)Nc2ncccn2)cc1` [Sulfadiazine], the relative cell viability was 1.03 ± 0.045. `CNS(=O)(=O)CCc1ccc2[nH]cc(C3CCN(C)CC3)c2c1` [Naratriptan] was tested, and the relative cell viability was 1.2 ± 0.1. `CCN(CCO)CCCOc1ccc2c(Nc3cc(CC(=O)Nc4cccc(F)c4)[nH]n3)ncnc2c1` [Barasertib (AZD1152-HQPA)] showed a relative cell viability of 1.25 ± 0.26. `CCCC[C@@H](C=O)NC(=O)[C@H](CC(C)C)NC(=O)OCc1ccccc1` [Calpeptin] gave a relative cell viability of 1.12 ± 0.036. `CC(C)C[C@@H](C=O)NC(=O)[C@H](CC(C)C)NC(=O)[C@H](CC(C)C)NC(=O)OCc1ccccc1` was tested, and the relative cell viability was 0.223 ± 0.006. For `CC(NC(=O)C(Cc1ccccc1)NC(=O)OCc1ccccc1)C(=O)CF` (stereo unspecified), the relative cell viability was 1.14 ± 0.028. `C[C@]12CCC(=O)C=C1[C@@H]1C[C@@H]1[C@H]1[C@@H]3[C@@H]4C[C@@H]4[C@@]4(CCC(=O)O4)[C@@]3(C)CC[C@@H]12` [Drospirenone] was tested, and the relative cell viability was 0.77 ± 0.4. For `O=C(Cc1ccc(-c2ccc(OCCN3CCOCC3)cc2)cn1)NCc1ccccc1`, the relative cell viability was 0.827 ± 0.037. For `COc1ccc(C[C@H](NC(=O)[C@H](C)NC(=O)CN2CCOCC2)C(=O)N[C@@H](Cc2ccccc2)C(=O)[C@@]2(C)CO2)cc1`, the relative cell viability was 0.198 ± 0.0095. Work on `CC(C)CC(CC(=O)NO)C(=O)N[C@@H](Cc1ccc2ccccc2c1)C(=O)N[C@@H](C)C(=O)NCCN` (stereo partly specified) yielded a relative cell viability of 1.19 ± 0.051. `COC[C@H](NC(=O)c1cnc(C)s1)C(=O)N[C@@H](COC)C(=O)N[C@@H](Cc1ccccc1)C(=O)[C@@]1(C)CO1` [Oprozomib (ONX 0912)] gave a relative cell viability of 0.182 ± 0.0023. `CC(C)c1nc(CN(C)C(=O)N[C@@H](CCN2CCOCC2)C(=O)N[C@H](CC[C@H](Cc2ccccc2)NC(=O)OCc2cncs2)Cc2ccccc2)cs1` [Cobicistat (GS-9350)] gave a relative cell viability of 0.957 ± 0.025. `CC(C)C[C@H](NC(=O)[C@H](CCc1ccccc1)NC(=O)CN1CCOCC1)C(=O)N[C@@H](Cc1ccccc1)C(=O)N[C@@H](CC(C)C)C(=O)[C@@]1(C)CO1` [Carfilzomib (PR-171)] was tested, and the relative cell viability was 0.198 ± 0.019. Molecule `COC(=O)[C@H](Cc1ccccc1)NC(=O)[C@@H](N)CC(=O)O` [Aspartame] has a relative cell viability of 1.09 ± 0.034. For `CC(C)C[C@H](NC(=O)[C@H](Cc1ccccc1)NC(=O)c1cnccn1)B(O)O` [Bortezomib (PS-341)], the relative cell viability was 0.348 ± 0.058. `CC(=O)NC(Cc1ccc(O)cc1)C(=O)NC(CCCN=C(N)N)C(=O)NC(Cc1ccccc1)C(N)=O` (stereo unspecified) gave a relative cell viability of 0.977 ± 0.19. `Cc1c(-c2ccnn2C)cc(C(=O)NCc2ccc(S(C)(=O)=O)cn2)c(=O)n1-c1cccc(C(F)(F)F)c1` [Alvelestat (AZD9668)] gave a relative cell viability of 0.993 ± 0.044. With `CC(C)(C)c1cnc(CSc2cnc(NC(=O)C3CCNCC3)s2)o1` the relative cell viability was 0.963 ± 0.093. `COc1c2ccoc2cc2oc(=O)ccc12` [Bergapten] showed a relative cell viability of 1.12 ± 0.038. `CCC(=O)O[C@]1(C(=O)SCF)[C@H](C)C[C@H]2[C@@H]3C[C@H](F)C4=CC(=O)C=C[C@]4(C)[C@@]3(F)[C@@H](O)C[C@@]21C` [Fluticasone propionate] was tested, and the relative cell viability was 1.02 ± 0.043. With `Oc1c(Br)cc(Br)c2cccnc12` [Broxyquinoline] the relative cell viability was 0.689 ± 0.033. In the case of `O=S(=O)(O)c1cc(O)ccc1O` [Ethamsylate], the relative cell viability is reported as 1.08 ± 0.096. Molecule `C=CCc1ccc(O)c(-c2cc(CC=C)ccc2O)c1` [Magnolol] has a relative cell viability of 1.02 ± 0.057. For `O=S(=O)(O)CCS` [Mesna], the relative cell viability was 1.08 ± 0.024. In the case of `CN1CCN(Cc2ccc(NC(=O)Cc3ccc(Oc4cc(NC(=O)C5CC5)ncn4)cc3)cc2C(F)(F)F)CC1`, the relative cell viability is reported as 0.9884 ± 0.0017. Work on `CCS(=O)(=O)Nc1ccc2[nH]c(O)c(C(=Nc3ccc(CN4CCCCC4)cc3)c3ccccc3)c2c1` [Hesperadin] yielded a relative cell viability of 0.5395 ± 0.0028. Work on `CCOC(=O)C1=C(N)Oc2ccc(Cl)cc2C1C(C#N)C(=O)OCC` (stereo unspecified) yielded a relative cell viability of 0.663 ± 0.023. With `CN[C@@H](C)C(=O)N[C@H](C(=O)N1CCC[C@H]1C(=O)N[C@H](C(=O)NCCCCCCNC(=O)[C@@H](NC(=O)[C@@H]1CCCN1C(=O)[C@@H](NC(=O)[C@H](C)NC)C1CCCCC1)C(c1ccccc1)c1ccccc1)C(c1ccccc1)c1ccccc1)C1CCCCC1` the relative cell viability was 0.437 ± 0.011. For `CC(C)(C)c1[nH]cnc1/C=c1\[nH]c(=O)/c(=C/c2ccccc2)[nH]c1=O` [Plinabulin (NPI-2358)], the relative cell viability was 0.753 ± 0.058. With `COc1nc(-c2ccc3c(c2)OCO3)n(-c2ccc(NC(=O)CSc3ccccc3)cc2)n1` [SecinH3] the relative cell viability was 1.25 ± 0.17. `COCCOc1nc(-c2ccc(Cl)c(Cl)c2)n(-c2ccc(NC(=O)CCl)cc2)n1` [MI-2 (MALT1 inhibitor)] gave a relative cell viability of 0.115 ± 0.0096. Work on `NCC(=O)Nc1ccc(-n2nc(C(F)(F)F)cc2-c2ccc3c(ccc4ccccc43)c2)cc1` yielded a relative cell viability of 0.649 ± 0.017. `CN(C)c1cc(NC(=O)CNC(C)(C)C)c(O)c2c1CC1CC3C(N(C)C)C(=O)C(C(N)=O)=C(O)C3(O)C(=O)C1=C2O` (stereo unspecified) [Tigecycline] was tested, and the relative cell viability was 0.994 ± 0.068. With `O=Nc1c(-c2c(O)[nH]c3cc(Br)ccc23)[nH]c2ccccc12` the relative cell viability was 1.083 ± 0.0023. `C[N+]1(C)[C@@H]2C[C@@H](OC(=O)C(O)(c3cccs3)c3cccs3)C[C@H]1[C@@H]1O[C@@H]12` [Tiotropium Bromide hydrate] showed a relative cell viability of 0.962 ± 0.027. `C=C1CC2(O)OC3(CC2C(C)C)C(C)CCC13` (stereo unspecified) [Curcumol] showed a relative cell viability of 0.838 ± 0.028. For `CC(C)[C@H](C(=O)Nc1ccc(C(=O)NO)cc1)c1ccccc1`, the relative cell viability was 0.178 ± 0.0071. Molecule `CCCCN(Cc1ccc(C(=O)NO)cc1)C(=O)Nc1ccccc1` [Nexturastat A] has a relative cell viability of 0.837 ± 0.056. In the case of `CC(=O)Nc1ccc(C(=O)Nc2ccccc2N)cc1` [CI994 (Tacedinaline)], the relative cell viability is reported as 1.23 ± 0.26. With `Cc1c(C(=O)NN2CCCCC2)nn(-c2ccc(Cl)cc2Cl)c1-c1ccc(Cl)cc1` [Rimonabant] the relative cell viability was 0.716 ± 0.15. `NC1=N[C@@]2(c3cc(NC(=O)c4ccc(F)cn4)ccc3F)COC[C@H]2CS1` gave a relative cell viability of 0.948 ± 0.07. Molecule `O=C(O)C(Cc1ccccc1[N+](=O)[O-])=NNc1nc(-c2ccc(Cl)c(Cl)c2)cs1` has a relative cell viability of 1.04 ± 0.16. `O=C(/C=C/n1cnc(-c2cc(C(F)(F)F)cc(C(F)(F)F)c2)n1)N1CC(F)(F)C1` gave a relative cell viability of 0.355 ± 0.025. `O=C(/C=C\n1cnc(-c2cc(C(F)(F)F)cc(C(F)(F)F)c2)n1)NNc1cnccn1` was tested, and the relative cell viability was 0.29 ± 0.015. With `COc1cc(-c2ncn(/C=C\C(=O)OC(C)C)n2)cc(C(F)(F)F)c1` the relative cell viability was 0.25 ± 0.0078.

Reference: the supplement of paper PMC10670038
